# Data reported in PubChem BioAssay AID504329 (Southern Research Specialized Biocontainment Screening …, 2011).
# The campaign covered roughly 340,000 compounds. About 1,000 (0.29%) were called active. Rule as the data show it: inconclusive = inhibition above about 27% without an active follow-up result; inactive = below that. Only a sample is shown. Potency and affinity values are given separately.
# Assay: NS1A inhibition, H1N1 influenza, cell based functional assay (AID 504329)
# Conditions: percent inhibition, at 12.5 µM, hits give high values
row,Structure (SMILES),inhibition
1,COCCCNC(=S)NNC(=O)c1csc(C)n1,-15.3% (inactive)
2,CC(C)C(=O)NNC(=O)c1ccccn1,-2.86% (inactive)
3,COc1ccc(C(=O)NNC(=O)c2ccccn2)cc1,-9.69% (inactive)
4,S=C(NCc1ccccn1)Nc1ccc(Cl)c(Cl)c1,1.31% (inactive)
5,COCCCNC(=S)NNC(=O)c1cccnc1,-5.08% (inactive)
6,Cc1cccc(NC(=O)NNC(=O)c2ccccn2)c1,0.66% (inactive)
7,COC(=O)c1nc2n(n1)C(c1ccc(OC)c(OC)c1)C(C(=O)OC1CCCCC1)=C(C)N2 (configuration not stated),1.19% (inactive)
8,Cc1nnc(NC2CCCCC2)[nH]c1=O,-4.74% (inactive)
9,COc1ccc(NS(=O)(=O)c2ccc(C(=O)N3CCN(Cc4ccccc4)CC3)cc2)cc1,11.9% (inactive)
10,Cc1onc(-c2c(F)cccc2Cl)c1C(=O)c1ccccc1,20% (inactive)
11,O=C(NCC(c1ccco1)N1CCc2ccccc2C1)c1cccc([N+](=O)[O-])c1 (configuration not stated),-12.3% (inactive)
12,Cn1c(=O)c2c(nc(NCc3ccccc3)n2C)n(C)c1=O,1.83% (inactive)
13,COc1ccccc1/C=C1\C(=O)NC(=S)N(c2ccccc2)C1=O,-27.6% (inactive)
14,O=C(Nc1csnn1)OCc1ccccc1,-22.9% (inactive)
15,Cc1[nH]c2ccccc2c1/C=N/O,-0.17% (inactive)
16,Cc1[nH]c2ccccc2c1/C=N/n1cnnc1,-3.32% (inactive)
17,O=C(c1cccc(S(=O)(=O)N2CCOCC2)c1)N(Cc1ccco1)Cc1cccs1,4.9% (inactive)
18,Oc1ccccc1C=Nc1cccc2ccccc12,-4.35% (inactive)
19,Oc1ccccc1C=Nc1ccccc1-c1nc2ccccc2[nH]1,41.1% (inactive)
20,Cc1ccc(Nc2cc(C)nc3c(C)cccc23)cc1,-2.9% (inactive)
21,O=S(=O)(NCc1cc(-c2ccccc2Cl)no1)c1ccc(Cl)cc1,0.63% (inactive)
22,COc1ccc(CNc2nc3nc(C)cc(C)n3n2)cc1,1.24% (inactive)
23,CSc1ncccc1C(=O)Nc1cccc(S(=O)(=O)N2CCCC2)c1,-2.85% (inactive)
24,O=C(COC(=O)c1ccccc1O)NNC(=O)c1ccc(Br)cc1,7.27% (inactive)
25,O=C(C1CCN(Cc2nc(Cc3cccc(F)c3)no2)CC1)N1CCOCC1,7.26% (inactive)

row,Structure (SMILES),inhibition
1,Cc1nnc2sc(SCC(=O)Nc3nccs3)nn2c1=O,-3.22% (inactive)
2,Cc1nnc2sc(SCc3cccc(Cl)c3)nn2c1=O,2.99% (inactive)
3,Cc1nnc2sc(SCc3ccc(Cl)cc3)nn2c1=O,-5.29% (inactive)
4,Cc1cccc(CSc2nn3c(=O)c(C)nnc3s2)c1,-3.29% (inactive)
5,Cc1ccc(NC(=O)CSc2nn3c(=O)c(C)nnc3s2)cc1Cl,12.2% (inactive)
6,Cc1nnc2sc(SCC(=O)Nc3ccc(Br)cc3)nn2c1=O,24.3% (inactive)
7,C=CC(C)(C)c1c(O)c(CC=C(C)C)c(O)c2c(=O)c3ccc(O)c(O)c3oc12,4.4% (inactive)
8,O=C(Cc1cccc(C(F)(F)F)c1)OCC(=O)N1CCN(S(=O)(=O)c2ccc(Cl)cc2)CC1,-3.3% (inactive)
9,CCOc1ccc(NC(=O)C2CCCN2C(=O)NC2CCCCC2)cc1 (configuration not stated),3.03% (inactive)
10,Cc1ccc2cc(CCNC(=O)C3CCCC3)c(=O)[nH]c2c1,9.32% (inactive)
11,CCC(C)(C)NC(=O)C(c1ccc(OC)cc1)N(C(=O)CCC(=O)Nc1cc(C)on1)c1ccc2c(c1)OCCO2 (configuration not stated),-4.61% (inactive)
12,CNC(=O)c1[nH]cnc1C(=O)Nc1cccc(C)c1,-8.44% (inactive)
13,COc1ccc(OCC(=O)Nc2ccc3c(c2)nc(CCn2ccccc2=O)n3C)cc1,5.24% (inactive)
14,O=C(c1ccc(-c2ccccc2)cc1)N1CCN(c2ncccn2)CC1,20.6% (inactive)
15,CN1CCN(C(=O)c2ccc3ccccc3c2)CC1,-18.4% (inactive)
16,CN1CCN(C(=O)c2ccc3nc(-c4ccccc4)c(-c4ccccc4)nc3c2)CC1,-4.76% (inactive)
17,Oc1cc(-c2ccc(N3CCCCC3)nc2)cc2cccnc12,-0.13% (inactive)
18,Cc1cc(N2CCN(C)CC2)nc(-c2ccccc2O)n1,8.33% (inactive)
19,CC(C)(C)c1ccc(C(=O)N2CCNCC2)cc1,-7.49% (inactive)
20,Cc1[nH]c2ccccc2c1C(=O)C(=O)N1CC(C)OC(C)C1 (configuration not stated),-0.55% (inactive)
21,COc1ccc(NC(=O)CN(C)C(=O)C2CSC3(C)CCC(=O)N23)cc1 (configuration not stated),-5.66% (inactive)
22,O=C(CCNC(=O)N1CC(=O)Nc2ccccc21)Nc1ccc(Cl)cc1,-4.42% (inactive)
23,Cc1cc(C(=O)NN)c2cc(Br)ccc2n1,-10.8% (inactive)
24,O=C(c1ccc(F)cc1F)N1CCC(N2CCC(C(=O)N3CCOCC3)CC2)CC1,4.56% (inactive)
25,CCOC(=O)C(=O)Nc1ccccc1C(=O)NCc1ccccc1,-18.5% (inactive)

row,Structure (SMILES),inhibition
1,CC(C)Cn1cnc2c(c1=N)C(c1ccccc1)C1=C(CC(C)(C)CC1=O)O2 (configuration not stated),0.81% (inactive)
2,COc1ccc(C2C(C(=O)c3ccccc3)N3c4ccccc4C=CC3C2[N+](=O)[O-])cc1 (configuration not stated),-12.1% (inactive)
3,O=C(c1ccco1)[C@@H]1[C@@H]2C(=O)N(c3ccc(F)cc3)C(=O)[C@@H]2[C@H]2C=Cc3ccccc3N21,0.66% (inactive)
4,Cc1cc(C)cc(N2C(=O)CCN(Cc3ccccc3)C2=O)c1,0.48% (inactive)
5,CC1=NN(c2ccccc2)C(=O)/C1=C/C=C/C=C/N(C)C,22.1% (inactive)
6,CC1=NN(c2ccccc2)C(=O)/C1=C/c1cccc(C)c1,-0.71% (inactive)
7,CC1=NN(c2ccccc2)C(=O)/C1=C/c1ccc(Cl)cc1,4.56% (inactive)
8,CC1=NN(c2ccccc2)C(=O)/C1=C/c1cccs1,24.1% (inactive)
9,CC1=NN(c2ccccc2)C(=O)/C1=C\C=C1\N(C)c2ccccc2C1(C)C,25.6% (inactive)
10,CC1=NN(c2ccccc2)C(=O)/C1=C/C=C/c1ccccc1,9.01% (inactive)
11,Cc1c(N=C/C=C2\N(C)c3ccccc3C2(C)C)c(=O)n(-c2ccccc2)n1C,1.39% (inactive)
12,CC1=NN(c2ccccc2)C(=O)/C1=C/N(C)C,12.1% (inactive)
13,CC(=O)Nc1cc(C)c2nc(NC(C)=O)sc2c1,8.68% (inactive)
14,Cc1cc(C)c2nc(N3CCCC(C(=O)NC4CCCC4)C3)sc2c1 (configuration not stated),1.03% (inactive)
15,CN(CC(=O)Nc1c(Cl)cccc1Cl)C(=O)CCC1CCCC1,-7.47% (inactive)
16,CCOc1ccc(OCCC(=O)OCC(=O)NCc2ccccc2)cc1,4.79% (inactive)
17,Cc1nc2ccccc2c2oc(C(=O)N3CCc4ccccc4C3)cc12,14.6% (inactive)
18,COc1ccccc1C(=O)NC(=O)COC(=O)c1ccc(Cl)cc1[N+](=O)[O-],11.3% (inactive)
19,O=C(N/N=C\C=C\c1ccc2c(c1)OCO2)C1COc2ccccc2O1 (configuration not stated),-2.03% (inactive)
20,COC(=O)CC1=NN(c2ccccc2)C(=O)/C1=C\c1ccc(OC)cc1,3.36% (inactive)
21,Cc1ccc(N2C(=O)NC(=O)/C(=C\C=C\c3ccco3)C2=O)cc1,-8.27% (inactive)
22,CN1/C(=C\C=C2C(=O)NC(=S)NC2=O)C(C)(C)c2ccccc21,6.82% (inactive)
23,O=C1NC(=O)N(c2ccccc2)C(=O)/C1=C/C=C/c1ccco1,-5.11% (inactive)
24,O=C(O)c1ccc(N2C(=O)/C(=C/C=C/c3ccccc3)SC2=S)cc1,-0.2% (inactive)
25,CN1/C(=C\C=C2C(=O)NC(=O)NC2=O)C(C)(C)c2ccccc21,-3.94% (inactive)

row,Structure (SMILES),inhibition
1,O=C1CC(N2C(=O)/C(=C/C=C/c3ccccc3)SC2=S)C(=O)N1c1ccccc1 (configuration not stated),7.39% (inactive)
2,CCOC(=O)CC1=NN(c2ccccc2)C(=O)/C1=C\c1ccc(OC)cc1OC,17.9% (inactive)
3,Cc1ccc(S(=O)(=O)CCC(=O)OC2CC(C)OC2=O)cc1 (configuration not stated),-7.36% (inactive)
4,C=CCOc1ccc(Br)cc1/C=C1\NC(=S)N(C(C)=O)C1=O,5.35% (inactive)
5,O=C(O)CP(=O)(c1ccccc1)c1ccccc1,-20.8% (inactive)
6,O=C(NC1CC1)C1CSC(c2cccnc2)=N1 (configuration not stated),-5.68% (inactive)
7,COC(=O)CNC(=O)CNC(=O)c1nn(-c2ccc(OC)c(Cl)c2)c(=O)c2ccccc12,-9.13% (inactive)
8,Cc1ccc(S(=O)(=O)c2nc(NCCN(C)C)sc2Cl)cc1,3.06% (inactive)
9,CCOC(=O)C1=C(C(=O)OCC)N(Cc2ccccc2)CCC1=O,-3.47% (inactive)
10,Cc1ccc(/C=N/NC(=O)C(C)NC(=O)c2ccccc2)cc1 (configuration not stated),-0.33% (inactive)
11,CCC(C)NC(=O)CSc1nc2ccccc2c(=O)n1-c1c(C)n(C)n(-c2ccccc2)c1=O (configuration not stated),-0.57% (inactive)
12,Fc1ccccc1CSc1nnc(-c2cnccn2)n1Cc1ccco1,-1.61% (inactive)
13,CCCNC(=O)c1cc(-c2ccccc2)c(N2CCCCC2)s1,-16.7% (inactive)
14,O=C(NCCc1ccccc1)c1cc(-c2ccccc2)c(N2CCOCC2)s1,1.49% (inactive)
15,NC(=S)N/N=C\c1c2ccccc2cc2ccccc12,8.41% (inactive)
16,CC(=O)n1cc(/C=N/NC(N)=S)c2ccccc21,-5.48% (inactive)
17,Cn1cc(/C=N/NC(N)=S)c2ccccc21,-12.5% (inactive)
18,Cc1[nH]c2ccccc2c1/C=N/NC(N)=S,5.2% (inactive)
19,CNc1cccnc1C=NNC(N)=S,17.7% (inactive)
20,NC(=S)N/N=C/c1c(O)ccc2ccccc12,-3.38% (inactive)
21,O=C(Nc1ccccc1)c1ccc(S(=O)(=O)NCc2cccnc2)cc1,10.4% (inactive)
22,CCn1c(SCC(=O)Nc2nc(-c3ccccc3)cs2)nc2c1c(=O)n(C)c(=O)n2C,4.76% (inactive)
